These results are taken from PubChem BioAssay (NCI).

Some test systems named below: NCI-H23 lung; NCI-H226 lung; NCI-H322M lung; HOP-62 NSCLC; NCI-H460 lung; HOP-92 NSCLC; NCI-H522 lung; A549/ATCC NSCLC; 786-0 renal; COLO 205 colon.
What all share (experiment): NCI-60 one-dose screen, 48 h (100 = growth as untreated, 0 = no growth, -100 = all killed)
Common to all, as to conditions: 10 µM unless noted

This is part of a sample that, as a whole, favours compounds with a hit. Of some 83,000 tested, about 20% had one in any assay.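 Activity criterion: percent growth below 10, measured after cells in 96-well plates were exposed to a single compound concentration for 48 hours.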 Values without a mark were called inactive. The source made the active and inactive calls.

For `CCN(CC)CCNC(=O)c1cn2ncnc(Oc3ccc(NC(=O)Nc4ccc(Cl)c(C(F)(F)F)c4)c(F)c3)c2c1C`, the growth was -37.4% (active) in the experiment on NCI-H23 lung; 73.9% in the experiment on NCI-H226 lung; 34.4% in the experiment with NCI-H322M lung; 36.5% in the experiment on HOP-62 NSCLC; -67% (active) in the experiment with NCI-H460 lung; 22.1% in the experiment with HOP-92 NSCLC. For the same compound, the growth with NCI-H522 lung is -52.3% (active); with A549/ATCC NSCLC, 4.56% (active); with 786-0 renal, -86.1% (active); in the experiment with COLO 205 colon, -59.5% (active).
In the case of `COc1cc(-c2csc(NC(=O)c3cc(-n4cnc(C)c4)cc(C(F)(F)F)c3)n2)cc(OC)c1OC`, the growth was 61.2% with NCI-H23 lung; 58% in the experiment with NCI-H226 lung; 67% in the experiment with NCI-H322M lung; 72.4% in the experiment on HOP-62 NSCLC; 33.8% in the experiment with NCI-H460 lung; 6.13% (active) in the experiment on HOP-92 NSCLC. The growth in the experiment with NCI-H522 lung was 38.5%; in the experiment with A549/ATCC NSCLC it was 60.2%; with 786-0 renal it was 60.2%; with COLO 205 colon, 84.9%.
On to `O=C(Cn1cc(CN2CCCCCC2)nn1)Nc1ccc2c(ccn2Cc2ccccc2)c1`, for which the growth in the experiment on NCI-H23 lung is 96.4%; in the experiment on NCI-H226 lung it was 81.5%; in the experiment with NCI-H322M lung, 94.8%; in the experiment with HOP-62 NSCLC, 80.6%; with NCI-H460 lung, 102%; in the experiment with HOP-92 NSCLC, 64%. The growth in the experiment with NCI-H522 lung is 86.9%; in the experiment with A549/ATCC NSCLC, 92.3%; with 786-0 renal, 87.8%; in the experiment with COLO 205 colon, 88.9%.
For the compound `COc1cc(/C=C\c2cc(/C=C\c3ccc(O)c(OC)c3)n(C(=O)COc3ccc(Cl)cc3Cl)n2)ccc1O`, the growth was 14.1% with NCI-H23 lung; 26.5% in the experiment with NCI-H226 lung; 40.8% in the experiment with NCI-H322M lung; 11.3% with HOP-62 NSCLC; 9.28% (active) in the experiment with NCI-H460 lung; 12.5% in the experiment on HOP-92 NSCLC. Further, the growth is -28.7% (active) in the experiment on NCI-H522 lung, 10.6% with A549/ATCC NSCLC, 13.7% in the experiment on 786-0 renal and 82.4% with COLO 205 colon.
As to `CCOC(=O)C(=Cc1cccc(Br)c1)C(=O)OCC`, the growth in the experiment with NCI-H23 lung was 17.7%; in the experiment with NCI-H226 lung it was 45.2%; with NCI-H322M lung, 65.5%; in the experiment on HOP-62 NSCLC, 85.1%; in the experiment on NCI-H460 lung, 68.2%; in the experiment on HOP-92 NSCLC it was 12.9%. The growth in the experiment on NCI-H522 lung is 23.9%; in the experiment with A549/ATCC NSCLC it was 41.8%; in the experiment with 786-0 renal, 47.4%; in the experiment on COLO 205 colon, 46.6%.
Take `CCOC(=O)c1ccc2[nH]c(O)c(C(=Nc3ccc(N(C)C(=O)CN4CCN(C)CC4)cc3)c3ccccc3)c2c1`: the growth in the experiment on NCI-H23 lung was -59.3% (active); with NCI-H226 lung, 15.5%; in the experiment on NCI-H322M lung it was 11.7%; in the experiment on HOP-62 NSCLC, -5.97% (active); in the experiment with NCI-H460 lung, -27.1% (active); in the experiment with HOP-92 NSCLC, 30.3%. In addition, the growth with NCI-H522 lung was -48.8% (active); with A549/ATCC NSCLC, -20.5% (active); in the experiment on 786-0 renal, -95% (active); in the experiment on COLO 205 colon, -56.3% (active).
For `CN1CCN(Cc2ccc3c(NNC(=O)c4ccccc4)nc4cc(F)ccc4n23)CC1`, the growth was 29.9% in the experiment with NCI-H23 lung; 12.6% in the experiment with NCI-H226 lung; 28.2% in the experiment with NCI-H322M lung; 24.1% with HOP-62 NSCLC; 3.88% (active) in the experiment on NCI-H460 lung; 50.7% in the experiment on HOP-92 NSCLC. For the same compound, the growth with NCI-H522 lung was 28%; in the experiment on A549/ATCC NSCLC it was 14.8%; with 786-0 renal, 26.4%; in the experiment on COLO 205 colon it was 19.5%.
Regarding `OCCCC1CCN(C(Cc2ccccc2)c2ccccc2)CC1` (stereo not given), the growth was 102% in the experiment with NCI-H23 lung; 102% in the experiment with NCI-H226 lung; 93.7% in the experiment with NCI-H322M lung; 87.2% with HOP-62 NSCLC; 106% in the experiment on NCI-H460 lung; 80.6% in the experiment on HOP-92 NSCLC. Moreover, the growth was 43.9% with NCI-H522 lung, 73.3% in the experiment with A549/ATCC NSCLC, 82.5% in the experiment on 786-0 renal and 79.9% with COLO 205 colon.
Regarding `O=C(Cc1ccccc1)Nc1nc(O)c(/C=C2\C(=O)C=Cc3ccccc32)s1`, the growth is 90.7% in the experiment with NCI-H23 lung; 100% in the experiment on NCI-H226 lung; 98.2% in the experiment with NCI-H322M lung; 107% in the experiment with HOP-62 NSCLC; 99.4% with NCI-H460 lung; 85.2% with HOP-92 NSCLC. The growth is 90.5% in the experiment on NCI-H522 lung, 101% in the experiment on A549/ATCC NSCLC, 102% in the experiment on 786-0 renal and 111% with COLO 205 colon.
Turning to `COc1ccc(-c2nnc3n(C)c(=O)c4ccccc4n23)cc1N`, the growth in the experiment on NCI-H23 lung is 46.6%; with NCI-H226 lung it was 70.1%; with NCI-H322M lung, 39.5%; in the experiment with HOP-62 NSCLC, 23.3%; in the experiment on NCI-H460 lung it was 13.6%; in the experiment on HOP-92 NSCLC, 49.9%. Also, the growth in the experiment on NCI-H522 lung is 18.8%; in the experiment with A549/ATCC NSCLC, 28.6%; with 786-0 renal, 23%; in the experiment with COLO 205 colon, -22.2% (active).
Consider `O=C1c2cc(Cl)ccc2S(=O)(=O)c2c(NCCCNCCO)nc3ccccc3c21`, for which the growth was 25.7% in the experiment on NCI-H23 lung; 27.4% in the experiment with NCI-H226 lung; 73.8% with NCI-H322M lung; 42.3% in the experiment on HOP-62 NSCLC; 22.5% in the experiment with NCI-H460 lung; -66% (active) in the experiment with HOP-92 NSCLC. The growth in the experiment on NCI-H522 lung was -77.1% (active); in the experiment with A549/ATCC NSCLC, 43.3%; in the experiment with 786-0 renal, 2.5% (active); in the experiment with COLO 205 colon, -81.2% (active).
Turning to `Cc1ccc(-c2cc(-c3ccc(Cl)cc3)nc(NC(=O)c3cccnc3)n2)cc1`, the growth with NCI-H23 lung is 96.5%; in the experiment on NCI-H226 lung, 98.6%; with NCI-H322M lung, 98.5%; in the experiment on HOP-62 NSCLC, 114%; with NCI-H460 lung, 102%; in the experiment on HOP-92 NSCLC it was 117%. The growth in the experiment on NCI-H522 lung is 93.5%; with A549/ATCC NSCLC, 105%; in the experiment on 786-0 renal it was 102%; in the experiment with COLO 205 colon, 109%.
On to `CC(=O)OC[C@]12CCC(C)(C)C[C@H]1[C@@]1(O)[C@H](O)C[C@@H]3[C@@]4(C)CCCNC(C)(C)[C@@H]4CC[C@@]3(C)[C@]1(C)CC2`, for which the growth in the experiment with NCI-H23 lung was 106%; in the experiment with NCI-H226 lung it was 102%; in the experiment with NCI-H322M lung, 98.1%; in the experiment with HOP-62 NSCLC, 107%; in the experiment with NCI-H460 lung it was 110%; in the experiment on HOP-92 NSCLC, 112%. For the same compound, the growth with NCI-H522 lung was 93.6%; in the experiment with A549/ATCC NSCLC it was 106%; with 786-0 renal it was 101%; with COLO 205 colon, 117%.
